This is an account of results in PubChem BioAssay (NCI).

Each structure is given as a SMILES string. Compounds without any hit were thinned out: in the full panel of roughly 83,000, 20% have a hit.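 Values shown are percent growth following 48 h exposure of cells in 96-well plates to a single concentration of compound; below 10 was considered active.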 Values without a mark were called inactive. Active and inactive are the calls of the source.

What all share (assay): NCI-60 one-dose screen, 48 h (100 = growth as untreated, 0 = no growth, -100 = all killed)
The subject of one assay is NCI-H23 lung. The conditions noted are these: 10 µM unless noted.
For the next assay, the system named is NCI-H226 lung. Particulars: 10 µM unless noted.
In a further assay the test system is MDA-MB-231 breast. The conditions noted are these: 10 µM unless noted.
The next assay concerns SF-268 CNS. The conditions noted are these: 10 µM unless noted.
Another assay has as its system SF-539 CNS. Particulars: 10 µM unless noted.
For another assay, the system named is HCT-15 colon. The conditions noted are these: 10 µM.
For the next assay, the system named is HT29 colon. Particulars: 10 µM unless noted.
The next assay concerns PC-3 prostate. The conditions noted are these: 10 µM unless noted.
The subject of a further assay is SK-MEL-5 melanoma. Particulars: 10 µM unless noted.
Another assay deals with UACC-62 melanoma. Particulars: 10 µM unless noted.
The next assay has as its system SK-MEL-28 melanoma. The conditions noted are these: 10 µM unless noted.
In a further assay the test system is SN12C renal. The conditions noted are these: 10 µM unless noted.
For another assay, the system named is ACHN renal. Particulars: 10 µM unless noted.
Another assay concerns OVCAR-8 ovarian. The conditions noted are these: 10 µM unless noted.
In a further assay the test system is OVCAR-3 ovarian. Particulars: 10 µM unless noted.
The test system of the next assay is NCI/ADR-RES ovarian. Particulars: 10 µM unless noted.
The subject of a further assay is MDA-MB-435 melanoma. Particulars: 10 µM unless noted.
A further assay has as its system MCF7 breast. Particulars: 10 µM unless noted.
In another assay the test system is KM12 colon. Particulars: 10 µM unless noted.
The next assay relates to SNB-75 CNS. Particulars: 10 µM unless noted.

Regarding `CNC(=O)Oc1cccc(OC)c1`, the growth with NCI-H23 lung was 101%; in the assay with NCI-H226 lung it was 102%; in the assay with MDA-MB-231 breast, 93.3%; with SF-268 CNS, 118%; in the assay with SF-539 CNS it was 111%; in the assay with HCT-15 colon, 112%. Further, the growth is 103% in the assay with HT29 colon; 109% with PC-3 prostate; 109% with SK-MEL-5 melanoma; 100% in the assay on UACC-62 melanoma; 111% in the assay with SK-MEL-28 melanoma; 93.3% in the assay with SN12C renal. The growth is 109% in the assay on ACHN renal; 108% in the assay on OVCAR-8 ovarian; 121% in the assay on OVCAR-3 ovarian; 106% in the assay with NCI/ADR-RES ovarian; 95.5% with MDA-MB-435 melanoma; 101% in the assay with MCF7 breast. Further, the growth with KM12 colon is 112%.
`CC1(CF)NC(=O)NC1=O` (stereo not drawn): the growth is 103% in the assay on NCI-H23 lung; 119% with NCI-H226 lung; 99.1% in the assay on MDA-MB-231 breast; 104% in the assay with SF-268 CNS; 105% in the assay on HCT-15 colon; 89.9% with SNB-75 CNS. For the same compound, the growth is 101% in the assay on PC-3 prostate; 114% in the assay on SK-MEL-5 melanoma; 96.8% in the assay on UACC-62 melanoma; 111% with SK-MEL-28 melanoma; 94.3% in the assay with SN12C renal; 102% with OVCAR-8 ovarian. Further, the growth is 115% in the assay on OVCAR-3 ovarian; 107% with NCI/ADR-RES ovarian; 107% in the assay with MDA-MB-435 melanoma; 92.7% in the assay with MCF7 breast; 106% with KM12 colon.
For the compound `CC(=O)O[C@H]1CCC2(C)C(=CCC3C2CCC2(C)/C(=N/OC(=O)c4ccc(N(CCCl)CCCl)cc4)CCC32)C1` (stereo partly drawn), the growth in the assay with NCI-H23 lung was 45.8%; in the assay with NCI-H226 lung, 101%; with MDA-MB-231 breast it was 40.5%; in the assay on SF-268 CNS, 5.4% (active); in the assay on SF-539 CNS, 51.5%; in the assay with HCT-15 colon, 55.2%. Moreover, the growth in the assay on HT29 colon was 32.6%; with SNB-75 CNS, 22.5%; in the assay on PC-3 prostate, 47.8%; with SK-MEL-5 melanoma it was 73.2%; with UACC-62 melanoma, 68.4%; in the assay with SK-MEL-28 melanoma, 81.8%. The growth in the assay on SN12C renal was 47.3%; with ACHN renal, 46.4%; in the assay on OVCAR-8 ovarian, 56.4%; in the assay on OVCAR-3 ovarian it was 53.5%; in the assay with NCI/ADR-RES ovarian, 44%; with MDA-MB-435 melanoma it was 47.1%. For the same compound, the growth in the assay on MCF7 breast was 39%; with KM12 colon it was 47.6%.
Regarding `CC[CH2][Pb]([CH2]CC)([CH2]CC)[O]C(=O)C(F)(F)F`, the growth in the assay with NCI-H23 lung was -46.4% (active); in the assay on NCI-H226 lung it was -61.6% (active); with MDA-MB-231 breast, -50.3% (active); with SF-268 CNS, -82.3% (active); with SF-539 CNS, -99.2% (active); in the assay with HCT-15 colon, -88.2% (active). In addition, the growth with HT29 colon is -61.5% (active); in the assay on SNB-75 CNS, -99.9% (active); in the assay with SK-MEL-5 melanoma, -98.3% (active); with UACC-62 melanoma it was -83.2% (active); with SK-MEL-28 melanoma, -97.2% (active); in the assay with SN12C renal it was -79.3% (active). The growth with ACHN renal was -100% (active); with OVCAR-8 ovarian it was -69.4% (active); with OVCAR-3 ovarian, -95.4% (active); in the assay on NCI/ADR-RES ovarian it was -36.6% (active); in the assay on MDA-MB-435 melanoma it was -97.1% (active); with MCF7 breast, -79.7% (active). In the assay with KM12 colon, the growth was -88.2% (active).
For `O=[N+]([O-])c1ccc2cnn(CSP(=S)(c3ccccc3)c3ccccc3)c2c1`, the growth in the assay on NCI-H23 lung was 67.4%; in the assay on NCI-H226 lung, 77.4%; with MDA-MB-231 breast, 51.8%; with SF-268 CNS, 79.9%; with SF-539 CNS, 82.7%; in the assay with HCT-15 colon, 48.1%. Also, the growth was 39.6% in the assay with HT29 colon; 70.6% with SNB-75 CNS; 58.6% with PC-3 prostate; 56% in the assay with SK-MEL-5 melanoma; 43% in the assay with UACC-62 melanoma; 74.1% in the assay on SK-MEL-28 melanoma. The growth in the assay with SN12C renal is 69.9%; in the assay with ACHN renal, 74.8%; with OVCAR-8 ovarian, 82.4%; in the assay with OVCAR-3 ovarian, 71.6%; in the assay with NCI/ADR-RES ovarian it was 49.8%; in the assay with MDA-MB-435 melanoma, -20.9% (active). Moreover, the growth in the assay on MCF7 breast was 26.8%; with KM12 colon it was 63.7%.
Take `O=C(CF)N(O)c1ccc(/C=C/c2ccccc2)cc1`: the growth was 60.7% in the assay with NCI-H23 lung; -22.9% (active) in the assay with NCI-H226 lung; 73.4% in the assay with MDA-MB-231 breast; 42.5% in the assay on SF-268 CNS; 36.2% with SF-539 CNS; 66.6% with HCT-15 colon. For the same compound, the growth in the assay on HT29 colon was 57.6%; in the assay on SNB-75 CNS, 70.9%; in the assay on PC-3 prostate it was 62.3%; with SK-MEL-5 melanoma it was 77.1%; with UACC-62 melanoma, 23.4%; in the assay with SK-MEL-28 melanoma it was 99.9%. Further, the growth with SN12C renal is 26.6%; in the assay on ACHN renal, 13.9%; in the assay on OVCAR-8 ovarian, 39.9%; with OVCAR-3 ovarian it was 23.9%; with NCI/ADR-RES ovarian, 44.1%; in the assay on MDA-MB-435 melanoma, 72.3%. For the same compound, the growth in the assay with MCF7 breast was 16.5%; in the assay with KM12 colon it was 69.5%.
In the case of `COc1ccc2c(c1)NC1=C(C(=O)OC1)C2c1cc(OC)c(OC)c(OC)c1` (stereo not drawn), the growth in the assay with NCI-H23 lung is 16.2%; with NCI-H226 lung, 49.6%; with MDA-MB-231 breast, 6.08% (active); with SF-268 CNS it was 22.6%; with SF-539 CNS it was -4.41% (active); in the assay on HCT-15 colon, 15.3%. The growth is 1.35% (active) in the assay on HT29 colon; 45.7% in the assay with SNB-75 CNS; 20.6% in the assay on PC-3 prostate; -49.1% (active) with SK-MEL-5 melanoma; 44.7% with UACC-62 melanoma; 66.2% in the assay on SK-MEL-28 melanoma. Besides, the growth in the assay on SN12C renal is 23.1%; in the assay on ACHN renal it was 31.1%; in the assay on OVCAR-8 ovarian, 15.2%; in the assay on OVCAR-3 ovarian it was -41.9% (active); in the assay with NCI/ADR-RES ovarian, -34.5% (active); in the assay on MDA-MB-435 melanoma, -35.5% (active). Further, the results for the growth in the assay with MCF7 breast and with KM12 colon were 9.07% (active) and -4.06% (active), respectively.
With `O=[N+]([O-])c1cc([N+](=O)[O-])c(Cl)c(Cl)c1Cl`, the growth was 43% with NCI-H23 lung; 52.8% in the assay with NCI-H226 lung; 22.3% with MDA-MB-231 breast; 11.6% with SF-539 CNS; -49.1% (active) in the assay with HCT-15 colon; -85.5% (active) in the assay on HT29 colon. In addition, the growth with SNB-75 CNS was 59.6%; in the assay on PC-3 prostate it was 57.1%; with UACC-62 melanoma, 14.6%; in the assay on SK-MEL-28 melanoma, 65.9%; in the assay with SN12C renal it was 19.4%; in the assay with ACHN renal it was -87.1% (active). In addition, the growth in the assay with OVCAR-8 ovarian is -41.1% (active); in the assay with OVCAR-3 ovarian it was -99% (active); in the assay on NCI/ADR-RES ovarian, 21.4%; in the assay with MDA-MB-435 melanoma it was 19.3%; in the assay with MCF7 breast it was 2.17% (active); in the assay on KM12 colon, 37.4%.
Turning to `C=CC(=O)NC(O)C(Cl)(Cl)Cl` (stereo not drawn), the growth in the assay with NCI-H23 lung is 105%; in the assay on NCI-H226 lung, 112%; with MDA-MB-231 breast it was 115%; in the assay on SF-268 CNS it was 104%; in the assay with SF-539 CNS, 102%; with HCT-15 colon, 97.1%. Further, the growth is 106% in the assay with HT29 colon; 100% with SNB-75 CNS; 102% with PC-3 prostate; 119% in the assay on SK-MEL-5 melanoma; 101% in the assay with UACC-62 melanoma; 103% with SK-MEL-28 melanoma. Besides, the growth was 109% in the assay on SN12C renal; 99.6% in the assay on ACHN renal; 108% in the assay with OVCAR-8 ovarian; 105% in the assay on OVCAR-3 ovarian; 106% in the assay on NCI/ADR-RES ovarian; 105% in the assay with MDA-MB-435 melanoma. The results for the growth in the assay on MCF7 breast and in the assay with KM12 colon were 105% and 106%, respectively.
